Laboratory results published in the supplement of paper PMC9844399.
Structures can show the parent of a compound that is named as a salt. Values without a mark were called inactive.

test system: HeLa; experiment: MALAT1 nuclear FISH intensity, robust Z-score vs DMSO; higher = more nuclear MALAT1 lncRNA, active = -3 or less; conditions: 10 µM; 6 h
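Also: High-content confocal imaging of branched-DNA amplified FISH in 384-well plates, Hoechst-defined nuclei, score is well value minus plate DMSO median over DMSO robust SD, four wells per compound.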

| SMILES | MALAT1 nuclear FISH intensity |
| --- | --- |
| CN(C)c1ccc(O)c2c1C[C@H]1C[C@H]3[C@H](N(C)C)C(O)=C(C(N)=O)C(=O)[C@@]3(O)C(O)=C1C2=O [Minocycline] | 1.03 |
| O=C(NCCN1CCC(n2c(=O)[nH]c3cc(Cl)ccc32)CC1)c1ccc(F)cc1 [Halopemide] | -0.559 |
| CCCCC/C=C\C/C=C\C/C=C\C/C=C\CCCC(=O)O[C@@H](CO)COCCCCCCCCCCCCCCCC [1-Hexadecyl-2-arachidonoyl-glycerol] | -0.812 |
| CN/C(=N\c1ccc(C2=NNC(=O)CC2C)cc1)NC#N (centres undefined) [Siguazodan] | -0.726 |
| CCCCCCCCCCCCCCCC(=O)O[C@@H]1[C@@H](O)[C@@H](O)[C@@H]([C@H](NC(=O)[C@@H]2C[C@@H](CCC)CN2C)[C@H](C)Cl)O[C@@H]1SC | -1.32 |
| NNc1nncc2ccccc12 | -0.795 |
| CO[C@H]1O[C@@H]2O[C@@]3(C)CC[C@H]4[C@H](C)CC[C@@H]([C@H]1C)[C@@]24OO3 [Artemether] | -0.163 |
| CCCCN1CCCCC1C(=O)Nc1c(C)cccc1C (centres undefined) | -1.15 |
| CCCCCC(O)C=CC1C(O)CC(O)C1CC=CCCCC(=O)O (stereo not drawn) [8-epi-Prostaglandin F2a] | -0.0974 |
| CCC(=O)N1CCN(c2ccc(-n3c(=O)ccc4cnc5ccc(-c6cnc7ccccc7c6)cc5c43)cc2C(F)(F)F)CC1 [Torin 1] | -1.13 |
| Cc1cccc(CN2CCN(C(c3ccccc3)c3ccc(Cl)cc3)CC2)c1 (centres undefined) [Meclizine Dihydrochloride] | 2.28 |
| COC(c1ccccc1)(c1ccccc1)[C@H](Oc1nc(C)cc(C)n1)C(=O)O [Ambrisentan] | -1.3 |
| CC(C)[C@H](NC(=O)OCc1ccccc1)C(=O)N[C@H](C=O)Cc1ccccc1 [Calpain Inhibitor III] | -0.153 |
| N[C@H]1C(O)O[C@H](CO)[C@@H](O)[C@@H]1O (some centres undefined) [Glucosamine HCl] | -0.415 |
| CC(=O)OC(C)C[N+](C)(C)C (centres undefined) [Methacholine Chloride] | -0.0828 |
| C#C[C@]1(O)CC[C@H]2[C@@H]3CCc4cc(O)ccc4[C@H]3CC[C@@]21C [Ethinyl estradiol] | 0.718 |
| CCN1CCN(C(=O)N[C@@H](C(=O)N[C@@H]2C(=O)N3[C@@H]2SC(C)(C)[C@@H]3C(=O)O)c2ccccc2)C(=O)C1=O [Piperacillin] | -0.27 |
| CC(C)c1ccc2oc3nc(N)c(C(=O)O)cc3c(=O)c2c1 [Amlexanox] | 0.337 |
| C[N+](C)(C)CC(=O)O [Betaine] | 0.765 |
| CCn1cc(C(=O)O)c(=O)c2cc(F)c(N3CCNCC3)cc21 [Norfloxacin] | 0.376 |

| SMILES | MALAT1 nuclear FISH intensity |
| --- | --- |
| CCN(CC)CCOC(=O)C1(C2CCCCC2)CCCCC1 | 1.14 |
| Clc1ccc(CCC(Cn2ccnc2)Sc2c(Cl)cccc2Cl)cc1 (centres undefined) [Butoconazole Nitrate] | 0.588 |
| NCCNCCNCCN [Trientine Dihydrochloride] | 0.0546 |
| CCOC(=O)[C@H](CCc1ccccc1)N[C@@H](C)C(=O)N1CCC[C@H]1C(=O)O [Enalapril] | 0.257 |
| C=C[C@@]1(C)CC(=O)[C@]2(O)[C@@]3(C)[C@@H](O)CCC(C)(C)[C@@H]3[C@H](O)[C@H](OC(C)=O)[C@@]2(C)O1 [Forskolin] | -1.06 |
| COc1ccccc1OCCNCC(O)COc1cccc2[nH]c3ccccc3c12 (centres undefined) [Carvedilol] | 1.69 |
| NS(=O)(=O)c1cc(C(=O)O)c(NCc2ccco2)cc1Cl [Furosemide] | -2.05 |
| Nc1c(Br)cc(Br)cc1CN[C@H]1CC[C@H](O)CC1 [Ambroxol hydrochloride] | -1.16 |
| C=CCNC1=C2C[C@@H](C)C[C@H](OC)[C@H](O)[C@@H](C)/C=C(\C)[C@H](OC(N)=O)[C@@H](OC)/C=C\C=C(/C)C(=O)NC(=CC1=O)C2=O [17-Allylamino-geldanamycin] | 1.39 |
| OC[C@H]1NC[C@H](O)[C@@H](O)[C@@H]1O [1-Deoxynojirimycin] | -0.641 |
| CCc1nc(N)nc(N)c1-c1ccc(Cl)cc1 [Pyrimethamine] | -0.304 |
| N#Cc1cc2c(OCC(O)CN3CCN(C(c4ccccc4)c4ccccc4)CC3)cccc2[nH]1 (centres undefined) | -0.269 |
| COCCCC/C(=N\OCCN)c1ccc(C(F)(F)F)cc1 [Fluvoxamine Maleate] | -0.93 |
| COC(=O)[C@H](c1ccccc1Cl)N1CCc2sccc2C1 [Clopidogrel Hydrogen Sulfate] | -0.13 |
| COc1cc2nc(N(C)CCCNC(=O)C3CCCO3)nc(N)c2cc1OC (centres undefined) [Alfuzosin] | -0.416 |
| CCCCC/C=C\C[C@@H](O)/C=C/C=C\C/C=C\CCCC(=O)O | 0.00797 |
| Cc1cccc(Nc2cc(Cl)nc(SCC(=O)O)n2)c1C | -1.25 |
| C[N+](C)(C)C[C@H](O)CC(=O)[O-] [Levocarnitine] | -0.287 |
| CCNC(=O)CCC/C=C\C[C@@H]1[C@@H](/C=C/[C@@H](O)CCc2ccccc2)[C@H](O)C[C@@H]1O [Bimatoprost] | 0.451 |
